# Measurements published in article PMC5700166.
# Target: GST-Hu-p50 (Homo sapiens, UniProt P19838 7-356)
# Assay: protein-binding microarray (PBM); PBM: ~300 nM protein, 6 mM HEPES pH 7.8, 80 mM KCl, 0.5 mM EDTA, 0.5 mM EGTA, 6% glycerol, 35 ng/ul poly-dIdC, 1% milk, 1 h, room temperature; Ap Aiptasia and Nv Nematostella (sea anemones) / Co Capsaspora / Aq Amphimedon (sponge) / Dm Drosophila / Hu human; RHD is the Rel homology domain; high values mean tight binding
# Conditions: dsDNA, one strand shown
# Chain of GST-Hu-p50 (P19838 7-356): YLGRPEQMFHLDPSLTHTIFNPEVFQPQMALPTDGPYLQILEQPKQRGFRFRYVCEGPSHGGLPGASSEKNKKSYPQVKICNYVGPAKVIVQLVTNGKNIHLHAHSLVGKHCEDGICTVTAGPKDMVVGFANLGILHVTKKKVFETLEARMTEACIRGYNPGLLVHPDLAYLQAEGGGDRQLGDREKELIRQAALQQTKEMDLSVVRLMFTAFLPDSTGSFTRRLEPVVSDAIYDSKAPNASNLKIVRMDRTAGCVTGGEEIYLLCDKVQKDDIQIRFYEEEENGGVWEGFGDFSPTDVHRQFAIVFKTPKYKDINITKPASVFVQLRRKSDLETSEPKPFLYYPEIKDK
row,Sequence,binding signal [z-score]
1,CCGATTAACATCAAATGGGAATTTGATGTTAATCGGGTCTTGATTCGCTTGACGCTGCTG,3.42
2,CCGATTAACATCAGGGGTATAACTGATGTTAATCGGGTCTTGATTCGCTTGACGCTGCTG,1.68
3,CCGATTAACATCAAATTCCCAGATGATGTTAATCGGGTCTTGATTCGCTTGACGCTGCTG,2.58
4,CCGATTAACATCAGGGGTTTCCATGATGTTAATCGGGTCTTGATTCGCTTGACGCTGCTG,4.95
5,CCGATTAACATCAAAAATCACCCTGATGTTAATCGGGTCTTGATTCGCTTGACGCTGCTG,4.76
6,CCGATTAACATCAAGTATTTCCCTGATGTTAATCGGGTCTTGATTCGCTTGACGCTGCTG,3.64
7,CCGATTAACATCAGGGAAACTCATGATGTTAATCGGGTCTTGATTCGCTTGACGCTGCTG,3.13
8,CCGATTAACATCAAAAGACCCCCTGATGTTAATCGGGTCTTGATTCGCTTGACGCTGCTG,5.26
9,CCGATTAACATCAGGGAAACCCATGATGTTAATCGGGTCTTGATTCGCTTGACGCTGCTG,3.11
10,CCGATTAACATCAGGTAATTTACTGATGTTAATCGGGTCTTGATTCGCTTGACGCTGCTG,2.79
11,CCGATTAACATCAACCCTCCCCCTGATGTTAATCGGGTCTTGATTCGCTTGACGCTGCTG,3.3
12,CCGATTAACATCAGGGGCTACCCTGATGTTAATCGGGTCTTGATTCGCTTGACGCTGCTG,3.35
13,CCGATTAACATCAGGAATTTACCTGATGTTAATCGGGTCTTGATTCGCTTGACGCTGCTG,3.27
14,CCGATTAACATCAGATTTCCCACTGATGTTAATCGGGTCTTGATTCGCTTGACGCTGCTG,2.99
15,CCGATTAACATCAAAAAACACCCTGATGTTAATCGGGTCTTGATTCGCTTGACGCTGCTG,5.16
16,CCGATTAACATCAGCGAATTCCCTGATGTTAATCGGGTCTTGATTCGCTTGACGCTGCTG,3.28
17,CCGATTAACATCACCCAGGGAAATGATGTTAATCGGGTCTTGATTCGCTTGACGCTGCTG,2.01
18,CCGATTAACATCAGGGGATCCCATGATGTTAATCGGGTCTTGATTCGCTTGACGCTGCTG,4.5
19,CCGATTAACATCAGGATTGCCCCTGATGTTAATCGGGTCTTGATTCGCTTGACGCTGCTG,3.69
20,CCGATTAACATCAGGAAAAGCCCTGATGTTAATCGGGTCTTGATTCGCTTGACGCTGCTG,2.56
21,CCGATTAACATCAGGGGGGACAATGATGTTAATCGGGTCTTGATTCGCTTGACGCTGCTG,3.69
22,CCGATTAACATCAGAAGATTCCCTGATGTTAATCGGGTCTTGATTCGCTTGACGCTGCTG,4.09
23,CCGATTAACATCAGGGCGTCCCCTGATGTTAATCGGGTCTTGATTCGCTTGACGCTGCTG,4.86
24,CCGATTAACATCAGACTGGGAAATGATGTTAATCGGGTCTTGATTCGCTTGACGCTGCTG,1.43
25,CCGATTAACATCAGGGGATCTACTGATGTTAATCGGGTCTTGATTCGCTTGACGCTGCTG,4.5
